This passage reports outcome and AC50 results from PubChem BioAssay (EPA / NIEHS).

Conditions in all cases: mRNA level, 48 h; actives raise or lower the signal
Read-out in one test: CYP3A5 (gene 1577)
The test is described as follows: LTEA_HepaRG_CYP3A5: Life Technologies and Expression Analysis (LTEA) Assay for CYP3A5 using HepaRG (AID 2283493). The method in brief: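 Human HepaRG hepatic cells receive 48 h chemical treatment at eight concentrations (half-log steps from 100 uM) in 0.5% DMSO. Expression of CYP3A5 is quantified by Fluidigm qRT-PCR and normalized to three reference genes.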

Read-out in test [1]: Fatty Acid-Binding Protein 1 (FABP1), FABP1 (gene 2168)
The test is described as follows: LTEA_HepaRG_FABP1: Life Technologies and Expression Analysis (LTEA) Assay for Fatty Acid-Binding Protein 1 (FABP1) using HepaRG (AID 2283494). An outline of the steps: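 FABP1 expression by TaqMan qRT-PCR, normalised to three housekeeping genes, in HepaRG cells after 48 h chemical treatment. Eight-point half-log series topping at 100 uM in 0.5% DMSO, duplicates; gain or loss fitted relative to vehicle.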

Read-out in test [2]: Cytochrome P450 4A22 (Homo sapiens) (UniProt Q5TCH4)
Put plainly: LTEA_HepaRG_CYP4A22: Life Technologies and Expression Analysis (LTEA) Assay for Cytochrome P450 4A22 (CYP4A22) using HepaRG (AID 2283495). The method in brief:
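HepaRG, 48 h post-plating -> serum-free induction medium; dosed 48 h, duplicate, 8 conc. (100 uM top, half-log), 0.5% DMSO. Readout: CYP4A22 mRNA by qRT-PCR, ACTB/GAPDH/POLR2A normalization; gain/loss fit relative to DMSO.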

Read-out in test [3]: Cytochrome P450 7A1 (Homo sapiens) (UniProt P22680)
The test is described as follows: LTEA_HepaRG_CYP7A1: Life Technologies and Expression Analysis (LTEA) Assay for Cytochrome P450 7A1 (CYP7A1) using HepaRG (AID 2283496). An outline of the steps: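 HepaRG, 48 h exposure, 8-pt half-log series from 100 uM, 0.5% DMSO vehicle, duplicates. Readout: TaqMan qRT-PCR mRNA vs three housekeeping genes; bidirectional curve fit against DMSO baseline.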

Read-out in test [4]: Glutathione S-Transferase (GSTA2), GSTA2 (gene 2939)
The test is described as follows: LTEA_HepaRG_GSTA2: Life Technologies and Expression Analysis (LTEA) Assay for Glutathione S-Transferase (GSTA2) using HepaRG (AID 2283497). The method in brief: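 GSTA2 transcript levels came from Fluidigm TaqMan qRT-PCR normalized to three housekeeping genes, fitted in both directions against DMSO. HepaRG cultures received chemicals for 48 h in serum-free induction medium (0.5% DMSO), 8 half-log concentrations up to 100 uM, duplicate.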

Read-out in test [5]: Glutamate-cysteine ligase catalytic (GCLC), GCLC (gene 2729)
Put plainly: LTEA_HepaRG_GCLC: Life Technologies and Expression Analysis (LTEA) Assay for Glutamate-cysteine ligase catalytic (GCLC) using HepaRG (AID 2283498). An outline of the steps:
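Expression by TaqMan qRT-PCR, normalized to three housekeeping genes (ACTB, GAPDH, POLR2A), with up- or down-regulation fitted against DMSO. HepaRG cells dosed in duplicate for 48 h with 8 half-log concentrations up to 100 uM, vehicle 0.5% DMSO.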

Read-out in test [6]: growth arrest and DNA damage 45 (GADD45G), GADD45G (gene 10912)
The test is described as follows: LTEA_HepaRG_GADD45G: Life Technologies and Expression Analysis (LTEA) Assay for growth arrest and DNA damage 45 (GADD45G) using HepaRG (AID 2283499). The method in brief: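 HepaRG, 48 h exposure, top 100 uM, half-log 8-point series, 0.5% DMSO vehicle, duplicates. Readout: GADD45G transcript by qRT-PCR (Fluidigm array), housekeeping-normalised (ACTB/GAPDH/POLR2A). Bidirectional curve fit vs DMSO baseline.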

Read-out in test [7]: Glutamate-cysteine ligase regulatory (GCLM), GCLM (gene 2730)
Put plainly: LTEA_HepaRG_GCLM: Life Technologies and Expression Analysis (LTEA) Assay for Glutamate-cysteine ligase regulatory (GCLM) using HepaRG (AID 2283500). The method in brief: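 Endpoint is GCLM transcript level by qRT-PCR, normalized to three housekeeping genes, after 48 h chemical exposure of human HepaRG cells (0.5% DMSO vehicle, top 100 uM, half-log dilutions). Fitting was bidirectional relative to DMSO.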

Read-out in test [8]: Glutathione S-transferase M3 (GSTM3), GSTM3 (gene 2947)
Put plainly: LTEA_HepaRG_GSTM3: Life Technologies and Expression Analysis (LTEA) Assay for Glutathione S-transferase M3 (GSTM3) using HepaRG (AID 2283501). An outline of the steps:
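qRT-PCR read-out of GSTM3 transcript, normalized to three housekeeping genes, from human HepaRG cells after 48 h chemical exposure. Eight-point half-log series, top 100 uM, 0.5% DMSO vehicle; gain or loss fitted relative to DMSO baseline.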

Read-out in test [9]: Heat shock 70 kDa protein 1 (HSPA1A), gene 3303
Put plainly: LTEA_HepaRG_HSPA1A: Life Technologies and Expression Analysis (LTEA) Assay for Heat shock 70 kDa protein 1 (HSPA1A) using HepaRG (AID 2283502). The method in brief: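 Cells were plated and cultured for 48 h, then switched to serum-free induction medium. Chemicals were added at eight half-log concentrations up to 100 uM for 48 h. RNA was then isolated and HSPA1A measured by qRT-PCR with bidirectional curve fitting against DMSO.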

The source made the active and inactive calls. The calls were made as follows: active = hit-call score of the fitted dose curve at least 0.9, where 1 is the maximum; inactive = score below 0.9.

As usually defined, the AC50 is the concentration at which the activity in the assay is half-maximal. `CCCCCOC(=O)c1ccccc1C(=O)OCCCCC`: the call (with CYP3A5 (gene 1577); in test [1]; in test [3]; in [4]; in test [5]; in [6]) was inactive. Further, the molecule was called inactive in test [7], in [8] and in test [9]. The AC50 in [2] is 79.7 µM (active).
In the case of `CC(C)(C)OOC(=O)c1ccccc1`, the outcome (with CYP3A5 (gene 1577); in test [1]; in [2]; in test [3]; in test [4]; in test [5]) was inactive. The outcome in [6], in test [7], in test [8] and in test [9] was inactive.
Turning to `COC(=O)c1ccccc1N`, the molecule was called inactive (with CYP3A5 (gene 1577); in [1]; in test [2]; in test [3]; in test [4]; in test [5]). For the same molecule, the molecule was called inactive in [6], in test [7], in test [8] and in test [9].
For the molecule `[Cl-].[Cl-].[Hg+2]`, the result (with CYP3A5 (gene 1577); in [1]; in [2]; in test [3]; in test [4]; in test [5]) was inactive. The molecule was classed as inactive in test [7], in test [8] and in test [9]. Further, the AC50 in test [6] is 24.1 µM (active).
As for `Clc1ccccc1Cl`, the call (in the test with CYP3A5 (gene 1577); in [1]; in [2]; in test [3]; in [4]; in test [5]) was inactive. The molecule was classed as inactive in test [6], in test [7], in test [8] and in test [9].
Take `O=C(Nc1ccccc1)c1ccccc1I`: the molecule was called inactive (with CYP3A5 (gene 1577); in [2]; in [4]; in test [8]; in test [9]). Also, the AC50 in test [1] was 21.7 µM (active); in test [3], 28.9 µM (active); in [5], 29.2 µM (active); in test [6], 10.3 µM (active); in [7], 50 µM (active).
As to `N#CC(Br)(Br)C(N)=O`, the outcome (with CYP3A5 (gene 1577); in test [1]; in test [2]; in [3]; in test [4]; in test [5]) was inactive. Moreover, the molecule was classed as inactive in test [6], in test [7], in test [8] and in test [9].
On to `CC(C)COC(=O)c1ccccc1C(=O)OCC(C)C`, for which the outcome (with CYP3A5 (gene 1577); in test [1]; in test [2]; in test [3]; in test [4]; in test [5]) was inactive. The molecule was called inactive in [6], in test [7], in test [8] and in [9].
Take `O=C(Oc1ccc(Br)cc1)N1CCN2CCC1CC2`: the molecule was classed as inactive (with CYP3A5 (gene 1577); in test [3]; in test [4]; in test [5]; in test [6]; in test [7]). Also, the call in test [8] and in test [9] was inactive. Also, the AC50 in test [1] was 31.6 µM (active); in test [2], 40 µM (active).
With `O=Cc1ccco1`, the molecule was called inactive (with CYP3A5 (gene 1577); in [1]; in test [2]; in test [3]; in test [4]; in [5]). The outcome in test [6], in test [7], in test [8] and in test [9] was inactive.
As to `CN(C)c1ccccc1`, the molecule was classed as inactive (with CYP3A5 (gene 1577); in test [1]; in test [2]; in test [3]; in [4]; in test [5]). Moreover, the call in test [6], in [7], in [8] and in test [9] was inactive.
In the case of `O=P(OCCCl)(OCCCl)OCCCl`, the molecule was called inactive (in the test with CYP3A5 (gene 1577); in test [1]; in test [2]; in test [3]; in test [4]; in test [5]). Further, the call in test [6], in [7] and in test [8] was inactive. The AC50 in [9] is 9.92 µM (active).
In the case of `CCCCOC(=O)c1ccccc1C(=O)OCc1ccccc1`, the call (with CYP3A5 (gene 1577); in [1]; in test [2]; in test [3]; in test [4]; in test [5]) was inactive. The molecule was classed as inactive in [6], in [7], in test [8] and in test [9].
As for `COc1cc(C=O)cc2c1[C@H](COC(N)=O)[C@]1(OC(C)=O)ON2C[C@H]2[C@@H]1N2C(C)=O`, the molecule was classed as inactive (with CYP3A5 (gene 1577); in test [7]; in test [8]; in test [9]). The AC50 was 0.701 µM (active) in test [1]; 0.0669 µM (active) in test [2]; 0.417 µM (active) in test [3]; 1.06 µM (active) in test [4]; 0.312 µM (active) in [5]; 21.8 µM (active) in [6].
Regarding `Cc1ccc([N+](=O)[O-])cc1`, the molecule was called inactive (in the test with CYP3A5 (gene 1577); in test [2]; in test [4]; in test [5]; in test [6]; in test [7]). For the same molecule, the molecule was classed as inactive in test [8] and in test [9]. The results for the concentration at half-maximal activity (AC50) in test [1] and in test [3] were 10 µM (active) and 17.3 µM (active), respectively.
Turning to `CC(O)CCO` (stereo not given), the result (in the test with CYP3A5 (gene 1577); in test [1]; in test [2]; in test [3]; in [4]; in test [5]) was inactive. Besides, the call in test [6], in test [7], in [8] and in [9] was inactive.
For `CC(C)(O)c1cnn2c(-c3ccc(F)c(-c4c(F)cccc4C#N)c3)cnc2n1`, the result (with CYP3A5 (gene 1577); in [4]; in test [5]; in test [6]; in test [7]; in test [8]) was inactive. Moreover, the molecule was classed as inactive in [9]. For the same molecule, the values for the AC50 in test [1], in [2] and in test [3] were 1.57 µM (active), 1.71 µM (active) and 4.14 µM (active), respectively.
Turning to `CCCCC(CC)COC(=O)c1ccc(C(=O)OCC(CC)CCCC)c(C(=O)OCC(CC)CCCC)c1` (stereo not given), the outcome (with CYP3A5 (gene 1577); in test [1]; in [2]; in test [3]; in test [4]; in test [5]) was inactive. Also, the call in [6], in test [7], in test [8] and in test [9] was inactive.
Turning to `Clc1ccc(Cl)c(Cl)c1`, the call (with CYP3A5 (gene 1577); in test [1]; in test [2]; in [6]; in test [7]; in test [8]) was inactive. The call in test [9] was inactive. The AC50 in test [3] is 50 µM (active); in [4] it was 84 µM (active); in [5], 9.92 µM (active).
As to `Nc1ccc(Oc2ccc(N)cc2)cc1`, the outcome (with CYP3A5 (gene 1577); in [2]; in test [3]; in test [4]; in test [5]; in test [6]) was inactive. The call in test [7], in [8] and in [9] was inactive. Further, in [1], the AC50 is 50 µM (active).
